Data on twelve compounds can be found in PubChem BioAssay.

Calls of active or inactive are those of the source. Unless noted, no rule for the calls is given here.

A short description of test [1]: HepG2 liver cancer cell viability effects, profiling panel, resazurin fluorescence, 24 h, PK04 Diversity Set (AID 1172). Also: test concentration not given here. The note with it: higher = more signal. In general terms: Alamar Blue is a resazurin reagent that responds to reducing activity.
Test [2] in a line: basal S. cerevisiae growth modulation, no modifier, primary screen, OD600, strain BY4716, 24 h, basal condition (AID 1173). The note with it: OD600, 24 h, higher = more signal, called active from +8 up or from −8 down.
Test [3] is described as follows: MM1S myeloma cell viability, profiling panel, resazurin fluorescence, basal, 24 h, PK04 Diversity Set (AID 1174).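 Also: MM1S multiple myeloma cell line; test concentration not given here.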 The settings on record: higher = more signal, called active from +8 up or from −8 down.
The target in test [4] is Dihydroorotate dehydrogenase (quinone), mitochondrial (Plasmodium falciparum (isolate 3D7)) (UniProt Q08210). Description: PfDHODH enzyme inhibitors, primary screen, biochemical, C-terminal His tag, absorbance 600 nm (AID 1175).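 Also: recombinant parasite enzyme with a five histidine tag at its C terminus; test concentration not given here.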 The settings on record: DCIP absorbance 600 nm, higher = more signal, called active from +8 up or from −8 down.
Chain of Dihydroorotate dehydrogenase (quinone), mitochondrial (Plasmodium falciparum (isolate 3D7)) (Q08210 whole entry, looked up): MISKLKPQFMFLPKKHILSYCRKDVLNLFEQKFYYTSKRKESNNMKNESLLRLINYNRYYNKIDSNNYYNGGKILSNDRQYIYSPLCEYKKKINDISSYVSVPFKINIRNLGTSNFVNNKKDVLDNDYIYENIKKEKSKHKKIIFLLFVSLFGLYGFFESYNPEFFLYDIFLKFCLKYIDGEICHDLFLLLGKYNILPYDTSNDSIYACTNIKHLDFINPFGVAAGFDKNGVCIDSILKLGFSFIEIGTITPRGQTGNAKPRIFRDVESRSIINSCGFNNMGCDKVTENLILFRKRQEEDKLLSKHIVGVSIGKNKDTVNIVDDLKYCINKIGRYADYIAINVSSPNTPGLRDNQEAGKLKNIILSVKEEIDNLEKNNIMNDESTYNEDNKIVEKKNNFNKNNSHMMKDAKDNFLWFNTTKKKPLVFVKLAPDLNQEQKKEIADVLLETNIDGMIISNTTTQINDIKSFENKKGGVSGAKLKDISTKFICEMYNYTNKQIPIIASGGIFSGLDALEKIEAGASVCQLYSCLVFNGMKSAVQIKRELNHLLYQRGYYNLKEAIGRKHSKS
A short description of test [5]: P. aeruginosa biofilm formation inhibitors, primary screen, strain PAO1, LB-PBS medium, absorbance 600 nm (AID 1176). Also: test concentration not given here. The note with it: P. aeruginosa PAO1 growth/biofilm, A600, 12 h; higher = more signal.
The nature of test [6]: S. cerevisiae RM11-1a growth modifiers, primary screen, strain RM11-1a, OD600, basal, 24 h (AID 1177).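 Also: cultures grown under basal conditions with no added stressor; test concentration not given here.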 The settings on record: OD600, 24 h, higher = more signal, called active from +8 up or from −8 down.
Test [7] is described as follows: E. coli acrAB mutant growth effects, primary screen, E. coli filamentation inducers, strain DRC39, OD650, 24 h (AID 1178).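 Also: growth measured as culture turbidity by optical density at 650 nm; test concentration not given here.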 The note with it: higher = more signal, called active from +8 up or from −8 down.
Test [8] in a line: E. coli acrAB mutant growth effects, primary screen, E. coli filamentation inducers, strain DRC39, OD650, 48 h (AID 1179).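 Also: screen aims at cell division blockers that make cells filament.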 The note with it: E. coli DRC39 delta-acrAB growth, higher = more signal, called active from +8 up or from −8 down.
Test [9] in a line: RPMI8226 myeloma cell viability, profiling panel, resazurin fluorescence, basal, 24 h, PK04 Diversity Set (AID 1180).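 Also: RPMI8826 multiple myeloma cell line at 5000 cells per well; test concentration not given here.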 The settings on record: higher = more signal.
Test [10] has as its target E3 ubiquitin-protein ligase XIAP (Homo sapiens) (UniProt P98170). In words: XIAP binders, primary screen, biophysical, small-molecule microarray, fluorescence 635 nm (AID 1181).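 Also: score merges 667 nm emission and signal to noise over triplicate slides.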 The settings on record: small-molecule microarray binding, higher = more signal.

Chain of E3 ubiquitin-protein ligase XIAP (Homo sapiens) (P98170 whole entry, looked up): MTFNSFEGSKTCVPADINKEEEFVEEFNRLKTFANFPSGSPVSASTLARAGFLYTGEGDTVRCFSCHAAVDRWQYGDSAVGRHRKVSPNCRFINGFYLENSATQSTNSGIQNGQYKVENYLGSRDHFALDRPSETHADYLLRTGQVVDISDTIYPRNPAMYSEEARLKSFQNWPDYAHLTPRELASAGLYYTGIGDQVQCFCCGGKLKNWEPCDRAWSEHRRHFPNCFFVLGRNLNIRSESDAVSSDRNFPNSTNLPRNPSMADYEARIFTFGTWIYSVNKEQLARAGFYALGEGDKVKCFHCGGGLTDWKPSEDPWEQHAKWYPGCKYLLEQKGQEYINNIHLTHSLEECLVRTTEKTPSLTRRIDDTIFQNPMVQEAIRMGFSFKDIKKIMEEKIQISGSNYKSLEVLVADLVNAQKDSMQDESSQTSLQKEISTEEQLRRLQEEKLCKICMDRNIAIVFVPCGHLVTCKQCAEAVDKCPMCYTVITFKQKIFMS

Take `CCc1cccc(NC(=O)O[C@H]2[C@H](OC(=O)Nc3ccc4c(c3)OCO4)[C@@H](OC(=O)Nc3ccc4c(c3)OCO4)[C@@H](OC)O[C@@H]2CO)c1`: the z-score in [1] was 1; in test [2], 1.04 (inactive); in test [3], -0.517 (inactive); in test [5] it was 0.745 (inactive); in test [6], 1.88 (inactive); in test [7], 1.57 (inactive). Moreover, the figures for the z-score in test [8] and in [9] were 0.494 (inactive) and -0.36, respectively. The figures for the composite z-score in test [4] and in [10] were -0.0004 (inactive) and -0.173, respectively.
`CN(C)c1ccc(C(O)C2C=CC3C(=O)N(c4ccccc4)C(=O)C3N2Nc2ccccc2F)cc1` (stereo not given): the z-score in test [1] is -0.268; in test [2] it was -1.77 (inactive); in [3] it was -0.234 (inactive); in test [5], 0.657 (inactive); in test [6], 0.545 (inactive); in [7], -0.853 (inactive). Further, the z-score in test [8] is -1.08 (inactive); in test [9], -1.02. Moreover, the composite z-score in test [4] was 1.03 (inactive); in test [10], 0.24.
For `C=C(/C(=C/C[C@H](OC(C)=O)c1ccc(OCCO)cc1)c1cnc2ccccc2c1)C(C)C`, the z-score in test [1] is 1.93; in test [2], -1.34 (inactive); in test [3], -0.97 (inactive); in test [5], -0.092 (inactive); in test [6], -0.705 (inactive); in test [7] it was 0.263 (inactive). For the same compound, the values for the z-score in [8] and in test [9] were -0.511 (inactive) and -0.853, respectively. Further, the composite z-score was -5.53 (inactive) in test [4] and 0.102 in [10].
Consider `CC(C)c1ccc(NN2C(C(O)c3ccc4c(c3)OCO4)C=CC3C(=O)N(c4ccccc4)C(=O)C32)cc1` (stereo not given), for which the z-score was -1.13 in test [1]; -0.791 (inactive) in test [2]; -0.165 (inactive) in [3]; 1.08 (inactive) in test [5]; 0.266 (inactive) in test [6]; -0.167 (inactive) in [7]. The z-score in test [8] is -0.563 (inactive); in test [9], -0.191. Further, the composite z-score in test [4] is -0.0797 (inactive); in [10] it was 0.0641.
As for `CCOC(=O)[C@H](Cc1ccccc1)NC(=O)CCC1CC(OC(=O)NCc2ccc3c(c2)OCO3)CC2(CCCC(COC(=O)NCC3CCCCC3)O2)O1` (stereo not given in full), the z-score was 1.19 in [1]; -0.653 (inactive) in test [2]; 0.625 (inactive) in [3]; -0.695 (inactive) in [5]; 0.104 (inactive) in [6]; 0.0066 (inactive) in test [7]. Besides, the z-score is 0.216 (inactive) in [8] and 0.419 in [9]. Further, the composite z-score was -0.0475 (inactive) in test [4] and 0.257 in test [10].
On to `CO[C@@H]1COC(=O)CC=C[C@@H](C)[C@@H]2C=C[C@H](O)[C@@H](COC(=O)CCC[C@H]1C)O2`, for which the z-score in [1] was 0.696; in [2], -1.19 (inactive); in test [3] it was 0.492 (inactive); in test [5], -0.95 (inactive); in [6] it was -0.725 (inactive); in test [7], 0.118 (inactive). Moreover, the z-score is -0.195 (inactive) in test [8] and 0.401 in [9]. The composite z-score was -0.24 (inactive) in [4] and -0.12 in test [10].
For the compound `CC(CCN1CCCCc2nc(C)c(C)cc21)=NOC(C)CN1CCCCc2nc(C)c(C)cc21` (stereo not given), the z-score in test [1] was 0.149; in test [2], -0.211 (inactive); in [3], -0.29 (inactive); in [5], 0.216 (inactive); in [6] it was 0.596 (inactive); in test [7], 0.5 (inactive). Also, the z-score was -0.024 (inactive) in [8] and 0.643 in test [9]. Also, the composite z-score was 0.159 (inactive) in [4] and 0.24 in test [10].
As for `CC(=O)C[C@H](O)[C@@H](NC(=O)OC(C)(C)C)C(C)C`, the z-score in [1] was -0.519; in test [2], -1.33 (inactive); in test [3] it was 0.481 (inactive); in test [5], 0.0494 (inactive); in [6], -0.407 (inactive); in [7], -1.86 (inactive). In addition, the z-score was -1.1 (inactive) in test [8] and -0.228 in test [9]. Further, the composite z-score in test [4] was -3.13 (inactive); in test [10] it was -0.195.
For the compound `CO[C@H]1COC(=O)[C@@H]2CCCN2C(=O)CC=C[C@@H](C)[C@H](OC)COC(=O)CC=C[C@@H]1C`, the z-score in test [1] is 0.233; in [2], -1.16 (inactive); in test [3], 0.89 (inactive); in test [5], 0.696 (inactive); in test [6] it was -2.08 (inactive); in test [7] it was 1.04 (inactive). Further, the z-score in test [8] was 0.375 (inactive); in test [9] it was -0.395. The composite z-score in test [4] was -0.652 (inactive); in test [10], -0.137.
Consider `CCOC(=O)NN=C1C[C@@H](O)[C@@H](O)[C@@H]2[C@@H]3C(=O)N(C(C)(C)C)C(=O)[C@@H]3CC[C@@H]12`, for which the z-score in test [1] was -0.119; in [2], 0.381 (inactive); in [3], -0.387 (inactive); in test [5], -0.495 (inactive); in test [6] it was -1.23 (inactive); in test [7], -0.654 (inactive). Moreover, the values for the z-score in test [8] and in test [9] were -0.0961 (inactive) and -0.559, respectively. Also, the composite z-score in test [4] is 0.0062 (inactive); in test [10], 0.167.
As for `CCN1C(=O)[C@H]2[C@H]3[C@H](O)[C@H](O)CC(=NOC[C@@H](C)[C@H](OCc4ccccc4)C(C)C)[C@@H]3CC[C@H]2C1=O`, the z-score in [1] is -0.725; in test [2], -4.63 (inactive); in [3], -0.959 (inactive); in test [5], 0.0525 (inactive); in test [6] it was -0.134 (inactive); in [7], 1.03 (inactive). Besides, the z-score was 0.992 (inactive) in test [8] and -0.989 in test [9]. The composite z-score in [4] is -0.613 (inactive); in test [10] it was -0.0599.
In the case of `COC(=O)[C@H](C)NC(=O)[C@@H](C)CO`, the z-score was -1.1 in [1]; -0.0616 (inactive) in test [2]; -1.15 (inactive) in test [3]; -0.351 (inactive) in test [5]; 0.312 (inactive) in test [6]; -1.45 (inactive) in [7]. Further, the z-score in [8] is -0.489 (inactive); in test [9], -0.855. For the same compound, the results for the composite z-score in [4] and in test [10] were 0.38 (inactive) and -0.102, respectively.
